Results filed as inconclusive are left out. Calls of active or inactive are those of the source. Calls come from the whole dose curve; as a rule, active = well fitted cell-killing curve with a large enough effect in the repeat runs; inconclusive = weak or mixed curves, or effect the other way; inactive = no such curve, though single readings can be large or run the other way.
Assay: qHTS assay to identify small molecule antagonists of the peroxisome proliferator-activated receptor gamma (PPARg) signaling pathway - cell viability counter screen (AID 743194); note: nearly all actives have a fitted effect of over 55% in size
Settings: PPARg-bla HEK293H viability, CellTiter-Glo luminescence, 17 h, co-treated with 50 nM rosiglitazone; series mostly up to 62.6 µM; activity change, negative = cytotoxicity: at the top concentration
From the text: U.S. Tox21 Program National Center for Advancing Translational Sciences [NCATS] NIH Chemical Genomics Center [NCGC] U.S. Environmental Protection Agency [EPA] National Institutes of Environmental Health Sciences [NIEHS] National Toxicology Program [NTP] U.S. Food and Drug Administration [FDA] Tox21 Assay Overview: The peroxisome proliferator-activated receptors (PPARs) are lipid-activated transcription factors of the nuclear receptor superfamily with three distinct subtypes namely PPAR alpha, PPAR delta (also called PPAR beta) and PPAR gamma (PPARg). All these subtypes heterodimerize with Retinoid X receptor (RXR) and these heterodimers regulate transcription of various genes. PPAR-gamma receptor (glitazone receptor) is involved in the regulation of glucose and lipid metabolism. To identify the compounds that activate PPAR-gamma signaling, GeneBLAzer PPAR gamma UAS-bla HEK293H cell line (Invitrogen, Carlsbad, CA, USA) containing a beta-lactamase reporter gene under the control of an Upstream Activator Sequence (UAS) was used to screen the Tox21 compound library. The cytotoxicity of the Tox21 compound library against the PPARg-bla cell line was tested in parallel by measuring the cell viability using CellTiter-Glo assay in the same wells.
Tox21 Assay Protocol Summary: PPARg-bla cells were dispensed at 3000 cells/5uL/well in 1536-well black wall/clear bottom plates using a Multidrop Combi (Thermo Fisher Scientific, Waltham, MA) dispenser. After the assay plates were incubated at 37 C and 5% CO2 for 5 h, 23 nL of compounds dissolved in DMSO, positive controls or DMSO only was transferred to the assay plate by a Pintool station (Kalypsys, San Diego, CA), followed by addition of 1ul Rosiglitazone (50 nM, final concentration in the wells). The assay plates were incubated at 37 C for 17 h, and then 1 uL of LiveBLAzerTM B/G FRET substrate was added using a Bioraptr Flying Reagent Dispenser (FRD) workstation (Beckman Coulter, Indianapolis, IN, USA). The assay plates were incubated at room temperature for 1 h and fluorescence intensity was measured by an Envision plate reader (PerkinElmer, Shelton, CT). For cell viability readout that measures cytotoxicity, 4 ul/well of CellTiter-Glo reagent was added into the assay plates using a Flying Reagent Dispenser. After 30 min incubation at room temperature, the luminescence intensity in the plates was measured using a ViewLux plate reader (PerkinElmer).
For `CCCCCSCCCCC`, the “activity change, negative = cytotoxicity” value was -12.7% (inactive). In the case of `CC(NC(CCc1ccccc1)C(=O)O)C(=O)N1C(=O)N(C)CC1C(=O)O` (stereo not given), the “activity change, negative = cytotoxicity” value is reported as 18.4% (inactive). With `CCOC(=O)c1c(C)n(C)c2ccc(O)cc12` the “activity change, negative = cytotoxicity” value was -2.96% (inactive). With `Oc1ccc(C2CNCCc3c2cc(O)c(O)c3Cl)cc1` (stereo not given) the “activity change, negative = cytotoxicity” value was 20.9% (inactive). In the case of `OCCCC1CCCCC1`, the “activity change, negative = cytotoxicity” value is reported as 3.43% (inactive). With `NC(=O)c1ccc(N)cc1` the “activity change, negative = cytotoxicity” value was -0.0987% (inactive). In the case of `FC1(F)C(F)(F)C(F)(F)C2(F)C(F)(F)C(F)(F)C(F)(F)C(F)(F)C2(F)C1(F)F` (stereo not given), the “activity change, negative = cytotoxicity” value is reported as -2.9% (inactive). In the case of `Cn1cc(S(C)=O)c(=O)c2ccc(F)cc21` (stereo not given), the “activity change, negative = cytotoxicity” value is reported as 1.57% (inactive). With `Nc1nc2c(ncn2COC(CO)CO)c(=O)[nH]1` the “activity change, negative = cytotoxicity” value was 9.97% (inactive). In the case of `NS(=O)(=O)c1ccc(C(=O)O)cc1`, the “activity change, negative = cytotoxicity” value is reported as 6.21% (inactive). For `C=CCOCC(CC)(CO)COCC=C`, the “activity change, negative = cytotoxicity” value was 14.6% (inactive). With `COC(=O)[C@@H](N)Cc1ccc(O)c(O)c1` the “activity change, negative = cytotoxicity” value was -17.4% (inactive). With `CN1CCC(=C2c3ccccc3CC(=O)c3sccc32)CC1` the “activity change, negative = cytotoxicity” value was 6.36% (inactive). In the case of `COc1ccc2c(c1)c(CC(=O)OCC(=O)O)c(C)n2C(=O)c1ccc(Cl)cc1`, the “activity change, negative = cytotoxicity” value is reported as -21.6% (inactive). With `NC(=O)COCCN1CCN(C(c2ccccc2)c2ccc(Cl)cc2)CC1` (stereo not given) the “activity change, negative = cytotoxicity” value was -9.83% (inactive). For `CC1(C)CO[C@@H](CC(=O)O)CN1`, the “activity change, negative = cytotoxicity” value was 20.4% (inactive). For `CC(C)(c1ccc(O)cc1)c1ccc(O)cc1`, the “activity change, negative = cytotoxicity” value was 1.06% (inactive). With `O=C(O)CNC(=O)c1ccc([N+](=O)[O-])cc1` the “activity change, negative = cytotoxicity” value was 13.5% (inactive). In the case of `CC(C)(C)NCCNC(C)(C)C`, the “activity change, negative = cytotoxicity” value is reported as 6.21% (inactive). For `C[C@@H]1CCN(C(=O)[C@H](CCCN=C(N)N)NS(=O)(=O)c2cccc3c2NC[C@H](C)C3)[C@@H](C(=O)O)C1`, the “activity change, negative = cytotoxicity” value was 1.57% (inactive). With `C=C(C)CS(=O)(=O)O` the “activity change, negative = cytotoxicity” value was 15.2% (inactive). In the case of `CCC(C)S` (stereo not given), the activity change, negative = cytotoxicity is reported as -9.73% [at 2.7 µM] (inactive). For `O=C1NC(=O)[C@@]2(CCOc3ccc(F)cc32)N1`, the “activity change, negative = cytotoxicity” value was -12.7% (inactive). In the case of `Cc1cc(O)cc2c1O[C@](C)(CCC[C@H](C)CCC[C@H](C)CCCC(C)C)CC2`, the “activity change, negative = cytotoxicity” value is reported as 9.55% (inactive). For `CCOC(C)(C)C`, the “activity change, negative = cytotoxicity” value was 4.23% [at 81.1 µM] (inactive). With `CC/C=C\CC/C=C/C(OCC)OCC` the “activity change, negative = cytotoxicity” value was 0.936% (inactive). In the case of `CN1N=C(C(N)=O)CCC1=O`, the “activity change, negative = cytotoxicity” value is reported as 13.9% (inactive). With `Nc1ccc(S(=O)(=O)Nc2ccnn2-c2ccccc2)cc1` the “activity change, negative = cytotoxicity” value was -0.3% [at 29.1 µM] (inactive). With `Cc1ccc(=O)n(-c2ccccc2)c1` the “activity change, negative = cytotoxicity” value was -11.1% (inactive). For `COCCCOCCCOC`, the “activity change, negative = cytotoxicity” value was 19.5% (inactive). For `CCC(C)C1CCCCC1=O` (stereo not given), the “activity change, negative = cytotoxicity” value was -8.55% (inactive). With `OC[C@]1(O)OC[C@@H](O)[C@H](O)[C@@H]1O` the outcome was “inactive”. For `CCOC(=O)c1ccc(C)cc1`, the “activity change, negative = cytotoxicity” value was 1.93% (inactive). In the case of `Nc1c2c(nc3ccccc13)CCCC2O` (stereo not given), the “activity change, negative = cytotoxicity” value is reported as 1.5% (inactive). In the case of `O=C1CCCN1C1CCCCC1`, the “activity change, negative = cytotoxicity” value is reported as 5.25% (inactive). With `COC(=O)NN` the “activity change, negative = cytotoxicity” value was -9.94% [at 81.1 µM] (inactive). With `O=Cc1cccc([N+](=O)[O-])c1` the “activity change, negative = cytotoxicity” value was 14.3% (inactive). In the case of `CCCCCCCCCCCCCCCCC`, the “activity change, negative = cytotoxicity” value is reported as 4.1% (inactive). For `CC(C[N+](C)(C)C)OC(N)=O` (stereo not given), the “activity change, negative = cytotoxicity” value was 7.5% (inactive). With `CC(C(=O)O)c1ccc(CC2CCCC2=O)cc1` (stereo not given) the “activity change, negative = cytotoxicity” value was -9.81% (inactive).

Reference: PubChem BioAssay (Tox21)
% is set by controls: 0 for no effect and ±100 for the full control effect.
